The results in this text go back to ChEMBL document CHEMBL3433997, “St. Jude Leishmania screening dataset” (2016).

In the experiment the target is Solute carrier family 2, facilitated glucose transporter member 1 (Homo sapiens) (UniProt P11166). The experiment is described as follows: ST_JUDE_LEISH: Cytotoxicity at 2uM final concentration against transgenic Leishmania Mexicana promastigotes LmGLUT1 that are glucose transport deficient and complemented with the human glucose transporter GLUT1. Activity is measured by DNA content using SYBR green in vitro. The class given is functional.
Sequence of Solute carrier family 2, facilitated glucose transporter member 1 (Homo sapiens) (P11166 whole entry): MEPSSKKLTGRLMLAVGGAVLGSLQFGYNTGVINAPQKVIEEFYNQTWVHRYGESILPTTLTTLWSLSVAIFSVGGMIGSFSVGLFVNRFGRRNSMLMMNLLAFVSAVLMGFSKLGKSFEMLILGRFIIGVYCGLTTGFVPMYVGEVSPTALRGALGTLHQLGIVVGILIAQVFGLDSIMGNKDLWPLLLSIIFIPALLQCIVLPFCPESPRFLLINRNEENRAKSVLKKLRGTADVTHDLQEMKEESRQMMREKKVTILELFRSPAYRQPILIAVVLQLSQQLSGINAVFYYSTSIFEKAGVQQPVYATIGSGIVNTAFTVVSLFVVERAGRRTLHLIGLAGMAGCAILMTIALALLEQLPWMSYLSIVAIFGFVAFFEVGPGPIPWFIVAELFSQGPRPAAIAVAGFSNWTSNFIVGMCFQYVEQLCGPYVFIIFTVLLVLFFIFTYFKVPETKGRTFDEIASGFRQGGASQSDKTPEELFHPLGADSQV
As for `FC(F)(F)c1cccc(CNC2CCN(CC3CCCCC3)CC2)c1`, the inhibition came to 5.19%. As for `Cn1cncc1CNCc1ccc(-c2cccc(-c3nc4ccccc4[nH]3)c2)cc1`, the figure is -1.06%; as for `CCNc1cc(C(=O)N[C@@H](Cc2cc(F)cc(F)c2)[C@H](O)CNCc2cccc(C(F)(F)F)c2)cc(N2CCCCS2(=O)=O)c1`, -0.07%; as for `c1ccc(Oc2ccc(Nc3ccnc(Nc4ccc5cn[nH]c5c4)n3)cc2)cc1`, 3.91%.

Consider `Cc1c(C(=O)N2CCCC(C(F)(F)F)C2)sc2cccc(F)c12` (stereo not given), for which the inhibition came to 8.1%. Consider `O=C(Nc1cccc(-c2ccc(-c3nc4ccccc4[nH]3)cc2)c1)c1csnn1`, for which the inhibition was 1.19%. Turning to `CCCN(CC1CC1)c1nc(C)nc2c(-c3ccccc3)cc(C)cc12`, the inhibition worked out at 12.7%.

Turning to `O=C(Nc1ccc(Cn2ncc(N3CCCNCC3)c(Cl)c2=O)cc1)Nc1cccc(SC(F)(F)F)c1`, the inhibition was determined as 0.84%. `Cc1ccc(-c2cnc3[nH]cc(-c4ccc(C(=O)O)c(C)c4)c3c2)cc1C`: the inhibition worked out at 1.15%. As for `O=C(Nc1ccc(C(=O)Nc2cccc(C3=NCCN3)c2)cc1)Nc1ccc(C2=NCCN2)cc1`, the figure is -1.17%; as for `O=C(Nc1cccc([N+](=O)[O-])c1)N(Cc1ccc(Cl)c(Cl)c1)C1CCNCC1`, 5.08%; as for `CNCCNCc1cccc(-c2ccc(-c3nc4ccccc4[nH]3)s2)c1`, 1.51%.

As to `Cc1c(Cc2ccccc2Br)cnc2nc(N)nc(N)c12`, the inhibition is 9.6%. As for `N#Cc1ccc(C(=O)Nc2cccc(-c3ccc(CN4CCCC4)cc3)c2)cc1`, the figure is 11.4%; as for `N=C(N)NC(=O)Nc1cc(Cl)c(F)c(Cl)c1`, 3.91%; as for `O=C(Nc1ccc2c(ccn2C2CCCN(Cc3cc(F)cc(F)c3F)CC2)c1)c1ccco1` (stereo not given), 1.97%. As for `COc1cccc(C=NNc2cc(C)nc3c(OC)cccc23)c1`, the inhibition was determined as 3.12%.

`COc1cc(-c2cc3cc(Cl)c(Cl)cc3[nH]2)ccc1C(=O)NC1CCN(Cc2ccccc2)CC1`: the inhibition came out at 4.58%. As for `COc1ccccc1/C=C/C(=O)N(C)C1CCN(CCCCCNC(=O)/C=C/c2ccc(Cl)c(Cl)c2)CC1`, the figure is 4.19%; as for `C=C[C@H]1CN(CCCCCCC)CC[C@H]1CC(=O)Nc1cnnc2ccc(OC)cc12`, 1.79%; as for `Cc1ccc(NC(=O)Nc2ccccc2)cc1-c1ccc(C(=O)Nc2ccncc2)cc1`, 9.17%. As for `Cc1ccccc1C1CCN(C2CCC(NC(=O)/C=C/c3cc(F)cc(F)c3)CC2)CC1` (stereo not given), the figure is -1.34%; as for `CCc1cn(CCc2ccccc2)c2ccc(C(=O)N[C@@H](Cc3ccccc3)[C@H](O)CNC(C)(C)CCCC(C)C)cc12`, -1.76%. Regarding `CCOC(=O)c1cc(C(=O)OC)c2ccccn12`, the inhibition turned out to be 2.17%. As for `O=C1OC(c2ccccc2)(c2ccccc2)CN1CC1CCN(Cc2ccc(O)c(Cl)c2)CC1`, the figure is 70%; as for `Cc1cc(C)cc(OCC(O)CN(Cc2cc(Cl)cc(Cl)c2)C(=O)Nc2ccc([N+](=O)[O-])cc2)c1` (stereo not given), 4.12%. As for `CCNC(C)(C)CN(Cc1ccc(-c2ccc(C(F)(F)F)cc2)cc1)C(=O)Cn1c(SCc2ccc(F)cc2)nc(=O)c2c1CCC2`, the figure is 8.5%; as for `COc1ccc(OCC(=O)Nc2nc(-c3ccc(OC)cc3)c(C)s2)cc1`, 1.08%. Under `CCN(CC)Cc1cc(Nc2c3ccc(Cl)cc3nc3cccc(OC)c23)ccc1O` stands 7.41%; under `CCOc1ccc(NC(=O)c2ccc(CN3CCCN(Cc4cccc(O)c4)CC3)cc2)cc1`, 3.91%; under `CS(=O)(=O)c1ccccc1CNC(=O)c1cccc(-c2ccc(-c3nc4cc(C(F)(F)F)ccc4[nH]3)cc2)c1`, 2.38%. As for `Cc1ccc(NC(=O)c2ccc(CN3CCCN(Cc4cccc(O)c4)CC3)cc2)cc1C`, the inhibition worked out at 0.9%. As for `CN(C)c1ccc(C2c3[nH]cnc3CCN2C(=O)Nc2cccc([N+](=O)[O-])c2)cc1` (stereo not given), the figure is 7.55%; as for `CN(C)CCOc1cc(NC(=O)Nc2ccc(-c3ccccc3)cc2Cl)ccc1I`, 1.19%. Under `CC(=NNC(S)=NC(C)(C)C)c1ccccn1` stands 65.9%; under `c1cc2c3c(cccc3c1)NC(CCCCCCCCC1=Nc3cccc4cccc(c34)N1)=N2`, 2.66%; under `O=C(NOCc1ccccc1)c1cc(Cl)ccc1O`, 2.44%. As for `CC(CO)(CO)NCc1cc2ccc3ccsc3c2c2ccccc12`, the figure is 77.1%; as for `Cc1cc(OCC2CCN(c3ncc(C(=O)Nc4ccccc4)cc3Cl)CC2)ccc1F`, 1.05%; as for `COc1cc(Nc2ccnc3cc(-c4nccs4)ccc23)ccc1OCCCc1nc2ccccc2[nH]1`, 3.6%.
